{"source": "paper PMC7826789", "about": "(International Journal of Molecular Sciences, 2021);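 note: KINOMEscan scanMAX binding as percent activity remaining versus control; lower means stronger binding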", "data": [{"system": "T1, CDC2L5", "T1 construct": "gene CDK13", "details": "Compound Concentration (nM):1000", "units": {"Percent Control": "%"}, "values": [{"smiles": "CC1=C(C(=O)Nc2ccc3[nH]ncc3c2)C(c2ccc(Cl)c(Cl)c2)CC(=O)N1", "note": "(centres unmarked) [GSK299115A]", "Percent Control": 77}, {"smiles": "NS(=O)(=O)c1ccc(N/N=C2\\C(=O)Nc3ccc(Cl)cc32)cc1", "note": "[GW280670X]", "Percent Control": 100}, {"smiles": "COc1cc(C=NNc2ncnc3c2cnn3-c2ccccc2)ccc1O", "note": "[GW513184X]", "Percent Control": 96}, {"smiles": "COc1cc2ncnc(Nc3ccc4c(cnn4Cc4ccccc4)c3)c2cc1OC.Cl", "note": "[GW282449A]", "Percent Control": 100}, {"smiles": "COC(=O)Nc1nc2ccc(Oc3ccc(NC(=O)Nc4cc(C(F)(F)F)ccc4F)cc3)cc2s1.Cl", "note": "[GW693917A]", "Percent Control": 19}, {"smiles": "NS(=O)(=O)c1ccc(N/N=C2\\C(=O)Nc3ccc(C(=O)NCc4ccncc4)cc32)cc1", "note": "[GW300657X]", "Percent Control": 24}, {"smiles": "Cl.O=C(Nc1ccc(Oc2ccc3[nH]c(NC(=O)c4ccco4)nc3c2)cc1)Nc1cc(C(F)(F)F)ccc1F", "note": "[GW683134A]", "Percent Control": 95}, {"smiles": "COc1ccccc1-c1cc(/C=C2\\C(=O)Nc3ncc(Br)cc32)cc(Br)c1O", "note": "[GW442130X]", "Percent Control": 91}, {"smiles": "CN1CCN(C(=O)c2ccc(NC(=O)Nc3ccc(N(C)c4ccnc(Nc5ccc(CS(C)(=O)=O)cc5)n4)cc3)cc2)CC1.Cl", "note": "[GW830263A]", "Percent Control": 13}, {"smiles": "Cc1cc(O)cc(C)c1/C=C/c1cncc(C(N)=O)c1", "note": "[GW435821X]", "Percent Control": 100}]}, {"system": "T2, CDK11", "T2 construct": "gene CDK19", "details": "Compound Concentration (nM):1000", "units": {"Percent Control": "%"}, "values": [{"smiles": "O=C(Nc1n[nH]c2nc(-c3ccc(O)cc3)c(Br)cc12)C1CC1", "note": "[SB-725317]", "Percent Control": 100}, {"smiles": "COc1cccc(-c2c[nH]c3c(N/N=C/c4ccncc4)ncnc23)c1", "note": "[GW814408X]", "Percent Control": 100}, {"smiles": "Cl.O=C(O[C@H]1CN[C@H](C#Cc2cc3ncnc(Nc4ccc5c(cnn5Cc5ccccc5)c4)c3s2)C1)N1CCOCC1", "note": "[GSK200398A]", "Percent Control": 92}, {"smiles": "CCS(=O)(=O)c1ccc(OC)c(Nc2ncc(-c3cccc(OC)c3)o2)c1", "note": "[GW580509X]", "Percent Control": 100}, {"smiles": "COc1ccc2cc(-c3c(-c4ccncc4)nc(-c4ccc(S(C)(=O)=O)cc4C)n3C)ccc2c1", "note": "[SB-633825]", "Percent Control": 100}, {"smiles": "COc1ccc(COc2ccc(Cc3cnc(N)nc3N)cc2OC)cc1", "note": "[GW632580X]", "Percent Control": 89}, {"smiles": "C[C@@H](Oc1cc(-n2cnc3ccc(OC4CCN(C)CC4)cc32)sc1C(N)=O)c1ccccc1Cl", "note": "[GSK579289A]", "Percent Control": 100}, {"smiles": "CCS(=O)(=O)c1ccc(OC)c(Nc2ncc(-c3cccc(F)c3)o2)c1", "note": "[GW621970X]", "Percent Control": 100}, {"smiles": "COc1cc(N2CCN(C(C)C)CC2)ccc1Nc1nc(Nc2ccc(F)cc2C(=O)NC[C@@H](O)CO)c2cc[nH]c2n1", "note": "[GSK1392956A]", "Percent Control": 91}, {"smiles": "COc1cc2ncn(-c3cc(O[C@H](C)c4ccccc4Cl)c(C(N)=O)s3)c2cc1OC", "note": "[GSK237701A]", "Percent Control": 84}, {"smiles": "Cl.O=C(Nc1ccc(Oc2ccc3[nH]c(NC(=O)c4ccccc4)nc3c2)cc1)Nc1cc(C(F)(F)F)ccc1F", "note": "[GW709042A]", "Percent Control": 23}, {"smiles": "COc1cc(C)c(N(C)C(=O)CN(C)C)cc1Nc1nc(Nc2cccc(F)c2C(N)=O)c2cc[nH]c2n1", "note": "[GSK2219385]", "Percent Control": 92}, {"smiles": "CCc1ccc(Oc2nccc(-c3c(-c4ccc(F)cc4)ncn3C3CCNCC3)n2)cc1", "note": "[SB-242719]", "Percent Control": 95}, {"smiles": "CC1=C(C(=O)Nc2ccc3[nH]ncc3c2)C(c2ccc3ccccc3c2)CC(=O)N1", "note": "(centres unmarked) [GSK270822A]", "Percent Control": 90}, {"smiles": "Nc1ncnc2occ(-c3ccc(NC(=O)Nc4cc(C(F)(F)F)ccc4F)cc3)c12", "note": "[GW770249X]", "Percent Control": 0}, {"smiles": "O=C1Nc2ccc(C(=O)c3ccco3)cc2C1=Cc1cc(Cl)c(O)c(Cl)c1", "note": "[GW406108X]", "Percent Control": 100}, {"smiles": "COc1ccc2[nH]c3c4[nH]c5ccc(OC)cc5c4c4c(c3c2c1)C(=O)NC4=O", "note": "[GW296115X]", "Percent Control": 100}, {"smiles": "CN(C)CCNC(=O)Nc1ccc(N(C)c2ccnc(Nc3ccc(CS(C)(=O)=O)cc3)n2)cc1.Cl", "note": "[GW830900A]", "Percent Control": 100}, {"smiles": "Cl.c1ccc(Cc2nc3ccc(Nc4ncnc5ccccc45)cc3[nH]2)cc1", "note": "[GR269666A]", "Percent Control": 100}, {"smiles": "COc1ccc2c(-c3ccnc(Nc4cccc(OC(F)(F)F)c4)n3)cnn2n1", "note": "[GW810372X]", "Percent Control": 100}, {"smiles": "COc1cccc(-n2ncc3c(N/N=C/c4ccncc4)ncnc32)c1", "note": "[GW784752X]", "Percent Control": 100}, {"smiles": "COc1cc(/C=N/Nc2ncnc3[nH]ncc23)ccc1O", "note": "[GW578748X]", "Percent Control": 100}]}]}
